In PubChem BioAssay:

biological target: NADPH oxidase 2 (Homo sapiens) (UniProt P04839); assay: compounds shifting NOX2 Amplex Red fluorescence – cell-based, HEK293-NOX2, PMA-stimulated, NOX inhibitor project, primary screen (AID 1159); settings: 45 min, higher = more signal, called active from +8 up or from −8 down; also: test concentration not given here
Sequence (P04839 whole entry, looked up): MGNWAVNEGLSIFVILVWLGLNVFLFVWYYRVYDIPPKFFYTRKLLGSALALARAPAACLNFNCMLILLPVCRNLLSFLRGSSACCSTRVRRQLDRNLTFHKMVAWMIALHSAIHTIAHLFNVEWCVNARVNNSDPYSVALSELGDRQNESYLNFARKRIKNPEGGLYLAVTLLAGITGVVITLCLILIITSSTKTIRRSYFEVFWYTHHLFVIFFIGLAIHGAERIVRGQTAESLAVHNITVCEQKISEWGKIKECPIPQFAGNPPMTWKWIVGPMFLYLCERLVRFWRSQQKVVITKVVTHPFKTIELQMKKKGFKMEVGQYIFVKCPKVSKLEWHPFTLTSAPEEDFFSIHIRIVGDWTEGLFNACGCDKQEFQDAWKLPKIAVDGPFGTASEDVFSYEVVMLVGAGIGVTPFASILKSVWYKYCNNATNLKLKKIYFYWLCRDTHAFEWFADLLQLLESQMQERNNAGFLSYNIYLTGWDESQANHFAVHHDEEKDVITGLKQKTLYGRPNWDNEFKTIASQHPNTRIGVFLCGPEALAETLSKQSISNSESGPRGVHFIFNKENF

z-score, inactive:
CC(CCC(=O)OC[C@H]1O[C@H](C#Cc2ccccc2)C=C[C@@H]1Oc1ccc(C)cc1)=NOC(C)CN1CCCCc2nc(C)c(C)cc21 (some centres not stated) -0.802
CO[C@@H]1C=CCC(=O)N[C@@H](C)C(=O)OC[C@@H](OC)[C@H](C)C=CCC(=O)OC[C@H]1C -0.27
CO[C@@H]1[C@H](O)CO[C@H]1C=Cc1ccccc1 -0.403
CO[C@H]1COC(=O)[C@H](CCSC)NC(=O)CC=C[C@@H](C)[C@H](OC)COC(=O)[C@@H](OCc2ccccc2)C=C[C@@H]1C 0.167
COc1ccc(OC[C@H]2CN3[C@@H](CC[C@@H](C)[C@@H]3c3ccc(Br)cc3)C(=O)O2)cc1 -0.783
COc1ccc(O[C@H]2C=C[C@@H](c3ccccc3)O[C@@H]2CO)cc1 -0.242

biological target: NADPH oxidase 4 (Homo sapiens) (UniProt Q9NPH5); assay: compounds shifting NOX4 Amplex Red fluorescence – cell-based, HEK293-NOX4, tetracycline-induced, NOX inhibitor project, primary screen (AID 1160); settings: HEK293-NOX4, Amplex Red H2O2 fluorescence, 45 min; higher = more signal, called active from +8 up or from −8 down
Sequence (Q9NPH5 whole entry, looked up): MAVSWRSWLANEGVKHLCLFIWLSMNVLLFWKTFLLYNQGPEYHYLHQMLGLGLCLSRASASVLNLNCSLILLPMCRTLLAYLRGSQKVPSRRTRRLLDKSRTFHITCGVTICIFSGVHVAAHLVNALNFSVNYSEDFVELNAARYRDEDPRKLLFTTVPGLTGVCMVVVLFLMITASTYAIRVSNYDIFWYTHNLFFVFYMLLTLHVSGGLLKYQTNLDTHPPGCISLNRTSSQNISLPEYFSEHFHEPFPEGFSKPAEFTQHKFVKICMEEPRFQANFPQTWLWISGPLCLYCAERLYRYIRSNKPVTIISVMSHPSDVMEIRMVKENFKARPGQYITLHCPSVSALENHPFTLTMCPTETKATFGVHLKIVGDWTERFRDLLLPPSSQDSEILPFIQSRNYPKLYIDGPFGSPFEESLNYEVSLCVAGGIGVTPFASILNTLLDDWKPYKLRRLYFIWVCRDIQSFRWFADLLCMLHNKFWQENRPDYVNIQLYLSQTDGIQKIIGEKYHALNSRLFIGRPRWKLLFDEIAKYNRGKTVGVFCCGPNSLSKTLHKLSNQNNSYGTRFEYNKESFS

z-score, inactive:
CC(=O)OC[C@H]1O[C@@H](ON=C(C)C)[C@H](OC(C)=O)[C@@H](OC(C)=O)[C@@H]1OC(C)=O 0.378
CC(C)=CCCC(C)=CCON=C1[C@H]2CCn3c(=O)n(-c4ccccc4)c(=O)n3[C@H]2[C@H](O)[C@@H]2O[C@H]12 0.577
COC(=O)CC=C[C@@H](C)[C@@H](C=NOC[C@@H](C)[C@H](OCc1ccccc1)C(C)C)OC -0.614
CCOC(=O)CCN1C(=O)[C@H]2[C@H]3[C@H](O)[C@H](O)CC(=NO[C@@H]4O[C@H](CO)[C@@H](O)[C@H](O)[C@H]4O)[C@@H]3CC[C@H]2C1=O 0.332
COC(=O)[C@H](C)NC(=O)CCC1CC(OC(=O)NCc2ccc3c(c2)OCO3)CC2(CCCC(COC(=O)NCCc3ccc(Cl)cc3)O2)O1 (some centres not stated) 0.148
CC(CCN1CCCc2nc(C)c(C)cc21)=NOC[C@@H](O)COCc1ccco1 -0.583
CC(CCN1CCCCc2nc(C)c(C)cc21)=NO[C@@H](C)c1cc(-c2c(C)cc(C)cc2C)no1 -0.125
C[C@H]1CC[C@@H](C(=O)O)N[C@@H]1c1ccc(C#Cc2ccccc2)cc1 1.11
COc1ccc(O[C@H]2C=C[C@@H](c3ccccc3)O[C@@H]2COC(=O)NCc2cccc3ccccc23)cc1 -0.0581
CC(C)CON=C1C[C@@H](O)[C@@H](O)[C@@H]2[C@@H]3C(=O)N(C(C)(C)C)C(=O)[C@@H]3CC[C@@H]12 -0.75
CC(C)CON=C1[C@H]2CCn3c(=O)n(C)c(=O)n3[C@H]2[C@H](O)[C@@H]2O[C@H]12 0.0343
CCOC(=O)CCN1C(=O)[C@H]2[C@H]3[C@H](O)[C@H](O)CC(=O)[C@@H]3CC[C@H]2C1=O 0.41
CC1(C)O[C@H]2OC([C@H](O)CON3C(=O)c4ccccc4C3=O)[C@H](O)[C@H]2O1 (some centres not stated) 0.146
COc1cccc([C@H](O)Cn2cc(-c3ccc(CON=C(C)C)cc3)nn2)c1 -0.0373
COCC#Cc1ccc([C@@H]2N[C@H](C(=O)O)CC[C@H]2C)cc1 0.301
O=C1C[C@H](c2ccccc2)[C@H](c2ccc(Br)cc2)O1 -0.255
CCCNC(=O)OC[C@H]1O[C@H](CCON=C[C@@H](NS(=O)(=O)c2ccc(C)cc2)[C@H](C)C=CCC(=O)OC)C=C[C@@H]1Oc1ccc(OC)cc1 0.361
CCOC(=O)[C@H](Cc1ccccc1)NC(=O)CCC1CC(OC(=O)NCCc2ccc(F)cc2)CC2(CCCC(COC(=O)NCCOc3ccccc3)O2)O1 (some centres not stated) 0.767
C=CC[C@@H]1C=C[C@H](Oc2ccc(C)cc2)[C@@H](COC(=O)NCc2cccc3ccccc23)O1 -0.187
O=C1C2=CC[C@H]3C(=O)N(C[C@@H]4CCCO4)C(=O)[C@H]3[C@H]2[C@H](O)[C@@H]2O[C@H]12 -0.219
CSCC[C@@H]1NC(=O)CC=C[C@@H](C)COC(=O)[C@H](C)COC1=O 0.384
COC(=O)[C@H](Cc1ccccc1)NC(=O)[C@@H](C)CO 0.185
O=C1[C@H]2[C@H]3[C@H](O)[C@H](O)CC(=NOCc4ccccc4)[C@@H]3CC[C@H]2C(=O)N1c1cccc(Oc2ccccc2)c1 0.735
CC(C)C(=O)N[C@H]1CCCN1C(=O)C=Cc1ccccc1 0.913
CCN1C(=O)[C@H]2[C@H]3[C@H](O)[C@H](O)CC(=NOCC(C)C)[C@H]3CC[C@H]2C1=O 0.358
C#CCCCON=C1[C@H]2CCn3c(=O)n(Cc4cc5c(cc4Cl)OCO5)c(=O)n3[C@H]2[C@H](O)[C@@H]2O[C@H]12 0.367
COC(=O)[C@H](C)NC(=O)CCC1CC(OC(=O)NCc2cccc3ccccc23)CC2(CCCC(COC(=O)NCCOc3ccccc3)O2)O1 (some centres not stated) -0.292
CO[C@H]1COC(=O)CC=C[C@@H](C)COC(=O)[C@H]2CCCN2C(=O)CC=C[C@H]1C 0.32
O=C1C[C@@H](O)[C@@H](O)[C@@H]2[C@@H]3C(=O)N(C4CCCCC4)C(=O)[C@@H]3CC[C@@H]12 0.468
CN1CCc2nc(-c3ccccc3)c(-c3ccccc3)cc2C1 -0.0205
CC(CCC(=O)OC[C@H]1O[C@H](C#Cc2ccccc2)C=C[C@@H]1Oc1ccc(C)cc1)=NOC(C)CN1CCCCc2nc(C)c(C)cc21 (some centres not stated) -0.341
CO[C@@H]1C=CCC(=O)N[C@@H](C)C(=O)OC[C@@H](OC)[C@H](C)C=CCC(=O)OC[C@H]1C 0.0964
CO[C@@H]1[C@H](O)CO[C@H]1C=Cc1ccccc1 -0.898
CO[C@H]1COC(=O)[C@H](CCSC)NC(=O)CC=C[C@@H](C)[C@H](OC)COC(=O)[C@@H](OCc2ccccc2)C=C[C@@H]1C 0.25
COc1ccc(OC[C@H]2CN3[C@@H](CC[C@@H](C)[C@@H]3c3ccc(Br)cc3)C(=O)O2)cc1 -1.61
COc1ccc(O[C@H]2C=C[C@@H](c3ccccc3)O[C@@H]2CO)cc1 -0.634
